Pf apPOL inh – Pf-apPOL DNA polymerase inhibition; inhibition, % at 10 µM; Recombinant Pf-apPOL, molecular beacon fluorescence, 1.5 h; hit rate 0.25% among 210,000
mHTT CaM bind – mHTT-calmodulin interaction abrogation | AlphaScreen His-mHTT/GST-CaM binding, luminescence | inhibition, % at 15 µM | hit rate 3.6% among 190,000 | AID 1671202;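 also: 0% = both proteins with DMSO and 100% = one protein alone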
An asterisk follows results filed as active; . = not tested or not shown; + = active, no number. A selection: hits, their analogues and other compounds. The true share with any hit is near 3.6%. Rule as the data show it: active = inhibition above about 50%; inactive = the rest.

SMILES | Pf apPOL inh | mHTT CaM bind
O=C(Nc1cccc(F)c1)O[C@H]1CCC12CCCCC2 | -4 | -112
CC(=O)N1CCc2[nH]c3ccc(C(=O)NCc4ccc(F)cc4)cc3c2C1 | 4 | 72*
CCc1ccc(S(=O)(=O)N2CCC(CN3CCCCCC3)CC2)cc1 | 2 | 100*
NC(=S)N/N=C/c1cc(Br)cc(Br)c1O | . | +
O=C(CCc1ccccc1)NC(c1cccs1)c1cc(Cl)c2cccnc2c1O (centres undefined) | -4 | 31
Cc1cccc(OCC(=O)N2CCc3c(c(C(=O)NCc4ccc(F)cc4)nn3C)C2)c1 | -8 | 55*
COc1ccc(CNC(=O)c2cn3c(n2)COCC3)cc1 | -7 | -7
CCc1ccc(-n2c(SCC(=O)NC(C)CC)nc3n[nH]c(C)c3c2=N)cc1 (centres undefined) | -3 | 91*
Cc1oc(C2CCN(C(=O)NCC3CCCO3)CC2)nc1C(=O)N1CCOCC1 (centres undefined) | -7 | -3
COCCNC(=O)C1C2C(=O)N(Cc3ccccc3)CC23C=CC1(C)O3 (centres undefined) | -14 | 0
O=C1N=C(N2CCCC2)S/C1=C/C=C/c1ccccc1 | -2 | 76*
COc1ccccc1NC(=O)c1c(NCc2cccnc2)sc2c1CCCC2 | -22 | 71*
COC(=O)[C@@H]1N[C@@H]([C@@H](NC(=O)COc2ccccc2)C(=O)Nc2ccc(OC)cc2)SC1(C)C | -6 | 31
Cc1ccc2cccc(I)c2n1 | -5 | .
COc1cccc(NC(=O)CSc2nc3n[nH]c(C)c3c(=N)n2-c2ccc(C)cc2)c1 | 0 | 57*
Cc1ccccc1C(=O)N1CCc2c(c(C(=O)NCc3ccc(Cl)cc3)nn2C)C1 | -4 | 11
Cc1ccc(-n2cc(-c3ccc4c(c3)OCO4)[nH]c2=O)cc1 | 1 | 70*
CCc1ccccc1NC(=O)c1ccc(NC(C)=O)cc1 | -3 | 2
CCn1c(/C=C/c2cccnc2)nc2ccccc2c1=O | -2 | 100*
O=C(Nc1nccs1)c1cc2ccccc2oc1=Nc1ccccc1 | 1 | -5
COc1ccc(C(C)NC(=O)c2cc(NC(C)=O)cc3nc(C)ccc23)cc1 (centres undefined) | 42 | 54*
O=C(NC(Nc1cccc(C(F)(F)F)c1)C(=O)c1ccccc1)c1cccs1 (centres undefined) | -6 | 83*
O=C(COc1ccccc1)N1N=C(c2ccc(Br)cc2)CC1(O)C(F)(F)F (centres undefined) | -4 | 28
Cc1cc(=O)n2[nH]cc(C(=O)NCc3ccccc3)c2n1 | -11 | 5
CC1C(c2ccc(N(C)C)cc2)NC(c2ccc(N(C)C)cc2)C(C)C1O (centres undefined) | -9 | 17
SMILES | Pf apPOL inh | mHTT CaM bind
COc1ccccc1/C=C/C(=O)Nc1ncccn1 | 1 | 0
COc1ccc(-c2csc(=NCCO)n2-c2ccccc2)cc1 | 2 | 6
COc1ccc(N=C2NC(=O)CC(C(=O)Nc3cc(C(F)(F)F)ccc3Cl)S2)cc1 (centres undefined) | -11 | 78*
COC(=O)c1cnc2nc(C)ccc2c1Nc1ccc(Br)cc1 | -3 | 58*
CCOc1ccc(NC(=O)/C(C#N)=C/c2cc(C)n(-c3cccnc3)c2C)cc1 | -4 | 20
COc1cccc(-c2nc(C3CCN(C(=O)c4cccc(C#N)c4)CC3)no2)c1 | 5 | 4
Cc1ccc(NC(=O)C2CC(=O)N(c3cccc(NC(=O)C(C)C)c3)C2)cc1Cl (centres undefined) | -3 | -1
Cc1nc(-c2cccnc2)nc2c1CCC(=O)N2Cc1ccccn1 | -12 | 2
CCOC(=O)C1CCN(C(=O)C2CCc3sc(C(=O)N(C)C)cc3C2)CC1 (centres undefined) | -4 | 0
COc1ccccc1CNS(=O)(=O)c1ccc(C)c([N+](=O)[O-])c1 | -1 | -1
CCOC(=O)c1oc2ccc(S(=O)(=O)N3CCC(c4ccncc4)CC3)cc2c1C | -6 | 7
Cc1ccc2nc(/C(C#N)=C/c3ccc(-c4ccc5c(c4)COC5=O)o3)[nH]c2c1 | 0 | 32
Cc1ccc(N(C)C(=O)C2CCCN(c3ncnc4c3nc3n4CCCCC3)C2)cc1C (centres undefined) | 4 | 39
COCC(=O)N1CCN(C(C(=O)N2CCCCC2C)C2CCCC2)CC1 (centres undefined) | -2 | 3
O=[N+]([O-])c1cc(Cl)c2cccnc2c1O | -1 | 100*
Clc1ccc(-c2csc(Nc3ccc(Oc4ccccc4)cc3)n2)cc1 | 1 | 52*
Cc1ccc(-c2csc(/C(C#N)=C/c3ccc(O)cc3)n2)cc1 | -5 | 32
CCc1ccccc1NC(=O)N1CC2CCCN2c2ccccc21 (centres undefined) | -1 | 79*
Cc1ccc(C2=NN(C(=O)CN3CCOCC3)C(c3ccc(Cl)cc3)C2)cc1C (centres undefined) | 1 | 15
O=C1CC(c2ccccc2)CC2=C1C(c1ccc(F)cc1)Nc1ccccc1N2 (centres undefined) | -13 | 11
CSc1ccc(S(=O)(=O)NCc2cccnc2)cc1 | -4 | 3
COc1cccc(-c2nc(C3CCN(C(=O)c4cc5ccccc5[nH]4)CC3)no2)c1 | -22 | 8
Cc1ccc2c(C(=O)NCc3ccc(C)o3)cc(NC(=O)C3CCC3)cc2n1 | 12 | 64*
CCOC(=O)Cc1ccc(NC(=O)N2CCC3(CC2)Nc2ccccc2-n2cccc23)cc1 | 4 | 76*
Cc1ccc(-c2noc(C3CCN(CC(=O)Nc4ccccc4Cl)CC3)n2)cc1 | -3 | -11
SMILES | Pf apPOL inh | mHTT CaM bind
CCc1ccc(CN2C(=O)c3ccccc3C2C(=O)NC2CCCC2)cc1 (centres undefined) | -16 | -5
CCOc1cc(/C=C2\C(=O)NN(c3ccc(C)c(Cl)c3)C2=O)cc(Cl)c1OCC | -11 | 41
CCOC(=O)CCc1c(C)n[nH]c1C | -1 | -1
CN(C)c1ccc(C(NC(=O)Cc2ccccc2)c2ccc3cccnc3c2O)cc1 (centres undefined) | 0 | 41
O=C(Cn1c(-c2nnco2)cc2ccccc21)NCc1ccco1 | 25 | 69*
COc1ccc(NC(=O)c2cc3c(n2C)CCN(Cc2cccc(C)c2)C3)c(OC)c1 | -1 | 63*
CC1CN(C(=O)Nc2ccc(Cl)cc2)CC1c1nc(-c2cccnc2)no1 (centres undefined) | -1 | -1
O=c1[nH]c(CN2CCCCC2)nc2c1oc1ccccc12 | 69* | 4
CCCCOc1ccc(CNC(=O)C2CCCN(c3ccncc3)C2)cc1 (centres undefined) | -1 | 7
CCn1cc(CN2CCC(C(=O)NCCCOC(C)C)CC2)c2ccccc21 | -1 | -1
Cn1cnc([N+](=O)[O-])c1Sc1nc2ccccc2[nH]1 | 0 | 2
COC(=O)c1cc(Nc2ccc(F)cc2F)c2ccccc2n1 | 0 | -5
O=C(c1ccc(-c2cccnc2)nc1)N1CCN(C2CCCCC2)CC1 | 1 | -7
COc1cc(/C=C(\C#N)c2nc3ccc(C)cc3[nH]2)cc(Cl)c1O | 1 | 9
COc1ccc(NCc2ccccc2[N+](=O)[O-])cc1OC | 4 | 64*
O=C(Nc1cccnc1)c1ccc(Cl)cc1Cl | -2 | -1

Screening data as filed in PubChem.
